Assay outcomes from PubChem.
IMPase Li inh: membrane-permeable IMPase blocker, potentiated with lithium. AID 1457. CHO-M1 cells, IP1 TR-FRET (IP-One), carbachol + lithium. Potency, µM (titrated, usually from 59.4 µM), actives largely listed as inhibitors. actives 0.35% (n = 210,000); active = well fitted inhibition curve with a large enough effect; inconclusive = small, poorly fitted or top-dose-only effect; inactive = no such curve, though single readings can be large or run the other way;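 also: IP1 builds up when IMPase is blocked and the TR-FRET signal falls; nearly all actives have a fitted effect of over 50% in size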
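Concentration–response in CHO-M1 cells, lithium-potentiated; 30 min at 37C. IP1 detected by competitive TR-FRET after 10 min lysis at RT. Hill-fitted AC50.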
ALDH1A1 block: inhibitors of human aldehyde dehydrogenase 1A1; Potency, µM (top dose mostly 75.3 µM), hits mostly inhibitors; actives 7.3% (n = 220,000); Purified ALDH1A1, NADH fluorescence, propionaldehyde substrate
HPGD inh: HPGD (human) dehydrogenase inhibition; Potency, µM, hits mostly inhibitors; actives 4.3% (n = 150,000); purified HPGD, NADH fluorescence kinetic, PGE2 substrate
Target sequence (P15428 whole entry, looked up): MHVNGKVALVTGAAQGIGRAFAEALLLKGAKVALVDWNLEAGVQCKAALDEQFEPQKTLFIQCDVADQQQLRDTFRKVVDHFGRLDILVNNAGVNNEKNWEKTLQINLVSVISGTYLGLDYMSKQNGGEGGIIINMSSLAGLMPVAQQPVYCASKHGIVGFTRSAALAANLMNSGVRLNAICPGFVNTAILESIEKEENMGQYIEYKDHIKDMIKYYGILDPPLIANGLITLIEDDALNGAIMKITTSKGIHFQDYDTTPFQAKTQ
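20 nM HPGD preincubated 15 min at room temperature with compound in 50 mM Tris-HCl pH 8, 0.01% Tween 20. Started with 1 mM NAD+ and 30 uM prostaglandin E2; NADH fluorescence (360/450 nm) read 5 times over 30-s intervals, last minus first.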
PNC inhibitor: inhibitors of perinucleolar compartment assembly. PC3M PTB-GFP, PNC prevalence imaging, 16 h; hits give low values. activity change (PNC), negative = inhibition, % at 10 µM. actives 3.1% (n = 140,000). AID 2417;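 active = readout at or below -70, meaning at least 70% loss of cells showing the perinucleolar compartment, a nuclear body marking cancer cells; inconclusive = readout between -30 and a set limit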
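Compounds are pinned in duplicate onto adhered PC3M cells stably expressing GFP-tagged PTB and incubated 16 h at 37 C. Cells are then fixed, nuclei stained with Hoechst, and PNC-positive cells counted.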
IMPase inh: IMPase inhibition in cells; inhibition (IP1 accumulation), % at 46.1 µM; CHO-M1 cells, IP1 accumulation, HTRF TR-FRET ratio; 120,000 tested, under 10 active; active = well fitted curve in the direction sought with a large enough effect in the signal ratio, not every such curve was filed as active; inconclusive = small, poorly fitted or top-dose-only effect, or a change in a side signal; inactive = no such curve, though single readings can be large or run the other way; the % refers to the signal ratio;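 also: cells stimulated with carbachol in lithium chloride buffer; higher means more IMPase inhibition seen as more IP1 and lower FRET ratio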
Target sequence (P97697 whole entry, looked up): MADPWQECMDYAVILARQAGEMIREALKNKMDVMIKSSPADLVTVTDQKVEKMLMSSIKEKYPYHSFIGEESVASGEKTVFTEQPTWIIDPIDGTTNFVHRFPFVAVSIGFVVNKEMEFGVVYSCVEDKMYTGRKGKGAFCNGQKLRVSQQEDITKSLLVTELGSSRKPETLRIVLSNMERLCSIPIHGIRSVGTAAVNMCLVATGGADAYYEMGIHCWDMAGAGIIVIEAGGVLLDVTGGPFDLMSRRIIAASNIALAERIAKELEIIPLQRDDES
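Elevated IP1 in lysates lowers TR-FRET signal (665/620 ratio and 620 channel reported). Cells were CHO-M1, given carbachol (50 uM as added) plus 50mM LiCl, pH 7.4, 30 min, 37C; compounds titrated up to 46 uM; AC50 by Hill equation.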
A number is an active result; - = inactive; ? = inconclusive; . = no result shown; [ ] = remark or other dose. Hits are enriched below; roughly 11% of the tested compounds scored in any of these assays. Unless noted, calls follow the shape of the dose curve; as a rule, active = well fitted inhibition curve with a large enough effect (not every such curve was filed as active); inconclusive = small, poorly fitted or top-dose-only effect, or another doubt; inactive = no such curve, though single readings can be large or run the other way.

SMILES	IMPase Li inh	ALDH1A1 block	HPGD inh	PNC inhibitor	IMPase inh
CCOC(=O)c1c(NC(=O)Cc2cccs2)sc(C(=O)NC2CCCC2)c1C	?	-	-	-	-
COc1ccccc1OC(=O)c1ccc2nsnc2c1	-	-	-	-81.1	-
COc1ccc(C(=O)NC(=S)Nc2ccc3oc(=O)ccc3c2)cc1	-	-	-	-	.
COc1cccc(C2(O)CCN(C(=O)C3CCC3)CC2)c1	-	-	-	-	-
CCCCNC1=CC(=O)C(=O)c2ccccc21	-	?	.	.	.
COc1ccc2c(c1)O[C@@H](c1cccc(C(F)(F)F)c1)[C@H](OC(=O)N[C@H](C)C1CCCCC1)C2=O	-	-	-	.	.
O=C(CCCOc1ccc(Cl)cc1Cl)NCc1ccncc1	-	20µM	.	.	.
O=C1c2ccccc2-c2nnc(-c3ccccc3)cc21	-	-	-	-	-
O=C(NCc1ccccc1)c1ccc(Br)o1	-	-	13µM	-	.
O=C1NCN(c2ccccc2)C12CCN(c1nnnn1-c1ccccc1)CC2	-	22µM	-	?	-
O=S(=O)(c1ccc(Cl)cc1)N1CCCC(C(F)(F)F)C1 (configuration not stated)	-	-	.	.	.
O=C(Cc1c(Cl)cccc1Cl)NCCc1ccc(Cl)cc1	-	-	-	-	.
CCCc1ccc(OCc2nc(-c3ccc(NC(=O)c4ccco4)cc3)no2)cc1	-	-	?	-	-
COc1cc(C(=O)NCCc2ccc3c(c2)OCCO3)ccc1OCC(=O)N1CCOCC1	-	22µM	-	-	-
CN(/C=C/C(=C\C=[N+](C)c1ccccc1)OCCCS(=O)(=O)[O-])c1ccccc1	-	32µM	.	.	.
S=C(NC1CCCC1)N1CCOCC1	-	-	.	.	.
CCn1c(C)nc2cc(C(=O)n3cc(C(=O)c4cc(F)ccc4O)cn3)ccc21	-	1.4µM	?	-	-
Cc1cccc(NC(=O)Cn2cnc3c(oc4nc5c(cc43)COC(C)(C)C5)c2=O)c1	-	-	-	-	-
COc1cccc(CC2(CO)CCCN(Cc3ccc(-c4ccco4)cc3)C2)c1 (configuration not stated)	-	11µM	.	.	.
O=C(COC(=O)CCCc1c[nH]c2ccccc12)Nc1ccc2c(c1)OCO2	-	-	-	-	-
CN(C)c1ccc(-c2cc(NCc3cccnc3)ncn2)cc1	-	?	?	.	.
CC(C)CCn1cnc2c(oc3nc4c(cc32)CCCC4)c1=O	.	3.16µM	.	.	.
COC(=O)c1cccc(NC(=O)c2nn(C(C)C)c(=O)c3ccccc23)c1	-	-	-	-	-
CCCCSc1nnc2[nH]c(=O)cc(N)n12	-	?	16µM	-	-
COc1ccc(-c2nn(-c3ccccc3)cc2/C=N/n2cnnc2)cc1OC	-	-	-	?	-
SMILES	IMPase Li inh	ALDH1A1 block	HPGD inh	PNC inhibitor	IMPase inh
Cc1ccc(NC(=O)CSc2nnc(-c3ccncc3)n2C)cc1S(=O)(=O)N1CCOCC1	-	-	.	.	.
N#Cc1nccnc1S(=O)(=O)c1cccs1	.	0.45µM	.	.	.
O=C(COC(=O)c1cnc(Cl)c(Cl)c1)NCc1cccs1	-	20µM	.	.	.
Cc1ccc(/C=N/n2c(=O)c(C(C)(C)C)nn3cnnc23)cc1	-	-	-	-94	-
Cc1cc2nnn(-c3nnc(-c4ccccc4)c4ccccc34)c2cc1C	-	-	-	-109	-
COC(=O)C/C=C\[C@@H](C)[C@@H](/C=N\OC[C@@H](C)[C@H](OCc1ccccc1)C(C)C)OC	.	-[13.5 µM]	.	.	.
O=C(NC1CCCCC1)c1cnn2c(C(F)(F)F)cc(-c3ccco3)nc12	-	?	?	?	-
COc1ccc(NC(=O)COC(=O)CCCc2c[nH]c3ccccc23)cc1	-	8.91µM	-	-	-
O=C1CC(Nc2ccc(N3CCOCC3)cc2)C(=O)N1c1ccccc1F (configuration not stated)	-	14.1µM	-	-	-
COc1ccc(Nc2cc(=O)n(C3CCCCC3)c(=O)[nH]2)c(OC)c1	-	7.1µM	-	-	-
CC(C)(C)c1ccc(C(=O)Nc2ccc(Cl)cc2)cc1	?	-	-	-	.
O=c1c2c(nc3nc(COc4ccccc4)[nH]n13)CCC2	-	-	-	-110	-
CC(=O)N1CCCc2cc(S(=O)(=O)NCCC3=CCCCC3)ccc21	-	1.78µM	-	-86.1	-
CCOC(=O)c1c(C)c(C(=O)NCc2ccccc2OC)c(C)n1C	-	-	-	-	-
CC(=O)N1CCN(c2ccc(NCc3ccc(C)cc3)cc2)CC1	-	?	-	?	-
O=C(Cn1nnc(-c2ccccc2-n2cnnn2)n1)NCc1ccccc1	-	10µM	-	-	-
COCCNC(C(=O)Nc1ccc([N+](=O)[O-])cc1Br)c1ccccc1 (configuration not stated)	-	13µM	-	-	.
COc1ccc(OCC(=O)c2c[nH]c3ccccc23)cc1	-	-	.	.	.
ClC1(Cl)CC1Cn1c(C2CC2)nc2ccccc21 (configuration not stated)	-	10µM	.	.	.
CO[C@]1(NC(=O)C(C(=O)O)c2ccc(O)cc2)C(=O)N2C(C(=O)O)=C(CSc3nnnn3C)COC21 (some centres not stated)	-	-	-	.	.
Cc1ccc(S(=O)(=O)CCSC(=N)N)cc1	-	0.11µM	.	.	.
CNC(=S)NCc1ccc2[nH]c3c(c2c1)CCCC3	-	25µM	.	.	.
CCN(CC)CCN1C(=O)C(O)=C(C(C)=O)C1c1ccc(OC)c(OC)c1 (configuration not stated)	-	18µM	-	-	-
COc1ccc(/C(O)=C2\C(=O)C(=O)N(c3cc(C)on3)C2c2cccc(OC)c2OC)cc1C (configuration not stated)	?	-	-	-	-
O=C(NNC(=O)c1cccnc1)NC12CC3CC(CC(C3)C1)C2	-	-	-	-81	.
SMILES	IMPase Li inh	ALDH1A1 block	HPGD inh	PNC inhibitor	IMPase inh
CN(C)C(=O)c1cn(-c2ccccc2)nc1-c1cccc([N+](=O)[O-])c1	-	8.9µM	.	.	.
CCCc1nc2ccccc2n1CC(O)COc1ccc(C(=O)OC)cc1 (configuration not stated)	.	.	.	.	-
Cn1c(=O)c(-c2cc(F)cc(F)c2)nc2cnc(N3CCOCC3)nc21	-	-	.	.	.
COC(=O)c1cn[nH]c1NC(=S)Nc1ccc(C)cc1Cl	-	7.9µM	-	-	-
C/C(=N\NC(=S)NCc1ccccc1)c1ccco1	-	32µM	.	.	.
CS(=O)(=O)N(CC(=O)NCCSCc1ccccc1)c1ccccc1	-	28µM	.	.	.
